According to PubChem BioAssay (EPA / NIEHS):
Calls of active or inactive are those of the source. How the source made its calls: active means hit-call score of the fitted dose curve at least 0.9, where 1 is the maximum; inactive means score below 0.9.

What was measured:
Settings in all cases: mRNA level, 48 h; actives raise or lower the signal
[1] = read-out: cysteine-aspartic acid protease (CASP8), CASP8 (gene 841); test: LTEA_HepaRG_CASP8: Life Technologies and Expression Analysis (LTEA) Assay for cysteine-aspartic acid protease (CASP8) using HepaRG (AID 2283480)
In short: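 qRT-PCR readout of CASP8 mRNA, normalized to three housekeeping genes, after 48 h chemical exposure of HepaRG cells; 8-point half-log series, top 100 uM, 0.5% DMSO vehicle. Bidirectional curve fitting against DMSO baseline.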

[2] = read-out: Cytochrome P450 (CYP2B6), CYP2B6 (gene 1555); test: LTEA_HepaRG_CYP2B6: Life Technologies and Expression Analysis (LTEA) Assay for Cytochrome P450 (CYP2B6) using HepaRG (AID 2283481)
In short: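 Read-out is CYP2B6 mRNA by TaqMan qRT-PCR, normalized to three housekeeping genes and fitted bidirectionally against 0.5% DMSO baseline. Human HepaRG cells received test chemicals for 48 h, top concentration 100 uM, half-log dilutions.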

[3] = read-out: Cytochrome P450 2C19 (Homo sapiens) (UniProt P33261); test: LTEA_HepaRG_CYP2C19: Life Technologies and Expression Analysis (LTEA) Assay for CYP2C19 using HepaRG (AID 2283482)
In short: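 HepaRG, 48 h chemical exposure, 8-pt half-log series from 100 uM in 0.5% DMSO, duplicates. Readout: CYP2C19 mRNA by TaqMan qRT-PCR, housekeeping-normalized. Bidirectional fit vs DMSO baseline; phenobarbital 1mM as induction control.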

CYP2C8 (gene 1558) = test: LTEA_HepaRG_CYP2C8: Life Technologies and Expression Analysis (LTEA) Assay for CYP2C8 using HepaRG (AID 2283483)
In short: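 HepaRG (human liver line), 48 h chemical exposure, 8-pt half-log series from 100 uM, 0.5% DMSO vehicle. Readout: CYP2C8 transcript by qRT-PCR, housekeeping-normalized. Bidirectional fit vs DMSO baseline.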

CYP2C9 (gene 1559) = test: LTEA_HepaRG_CYP2C9: Life Technologies and Expression Analysis (LTEA) Assay for CYP2C9 using HepaRG (AID 2283484)
In short: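 HepaRG, 48 h dosing, 8-pt half-log series, top 100 uM, 0.5% DMSO vehicle. Read-out: CYP2C9 transcript by TaqMan qRT-PCR, housekeeping-normalized (ACTB/GAPDH/POLR2A). Gain or loss fitted vs DMSO baseline.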

CYP2E1 (gene 1571) = test: LTEA_HepaRG_CYP2E1: Life Technologies and Expression Analysis (LTEA) Assay for CYP2E1 using HepaRG (AID 2283485)
In short: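 CYP2E1 transcript measured by Fluidigm qRT-PCR against three housekeeping genes in human HepaRG cells treated 48 h (top 100 uM, half-log steps, 0.5% DMSO vehicle). Gain or loss fitted relative to DMSO baseline.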

CYP4A11 (gene 1579) = test: LTEA_HepaRG_CYP4A11: Life Technologies and Expression Analysis (LTEA) Assay for CYP4A11 using HepaRG (AID 2283486)
In short: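 CYP4A11 transcript levels were quantified by TaqMan qRT-PCR after HepaRG human liver cells were treated for 48 hours with test chemicals (top 100 uM, half-log dilutions, 0.5% DMSO). Gain or loss of signal was fitted relative to DMSO.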

[4] = read-out: Cytochrome P450 3A4 (Homo sapiens) (UniProt P08684); test: LTEA_HepaRG_CYP3A4: Life Technologies and Expression Analysis (LTEA) Assay for CYP3A4 using HepaRG (AID 2283487)
In short: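 Differentiated HepaRG cells in serum-free induction medium exposed in duplicate for 48 h to 8 half-log concentrations up to 100 uM in 0.5% DMSO. CYP3A4 mRNA measured by qRT-PCR normalized to ACTB, GAPDH and POLR2A; bidirectional fit versus DMSO.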

[5] = read-out: DNA damage-inducible transcript 3 (DDIT3), DDIT3 (gene 1649); test: LTEA_HepaRG_DDIT3: Life Technologies and Expression Analysis (LTEA) Assay for DNA damage-inducible transcript 3 (DDIT3) using HepaRG (AID 2283488)
In short: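 DDIT3 transcript was quantified by qRT-PCR with ACTB/GAPDH/POLR2A normalization after 48 h chemical treatment of differentiated HepaRG cells in 0.5% DMSO. Dosing was eight-point, half-log, top 100 uM, duplicate wells. Curves fitted bidirectionally versus DMSO.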

[6] = read-out: Pro-epidermal growth factor (Homo sapiens) (UniProt P01133); test: LTEA_HepaRG_EGF: Life Technologies and Expression Analysis (LTEA) Assay for Epidermal growth factor (EGF) using HepaRG (AID 2283489)
In short: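 qRT-PCR readout of EGF transcript after 48 h chemical exposure of HepaRG cells; eight concentrations from 100 uM down in half-log steps, duplicate wells, 0.5% DMSO vehicle. Bidirectional curve fitting against DMSO baseline.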

Sequence of Cytochrome P450 3A4 (Homo sapiens) (P08684 whole entry, looked up): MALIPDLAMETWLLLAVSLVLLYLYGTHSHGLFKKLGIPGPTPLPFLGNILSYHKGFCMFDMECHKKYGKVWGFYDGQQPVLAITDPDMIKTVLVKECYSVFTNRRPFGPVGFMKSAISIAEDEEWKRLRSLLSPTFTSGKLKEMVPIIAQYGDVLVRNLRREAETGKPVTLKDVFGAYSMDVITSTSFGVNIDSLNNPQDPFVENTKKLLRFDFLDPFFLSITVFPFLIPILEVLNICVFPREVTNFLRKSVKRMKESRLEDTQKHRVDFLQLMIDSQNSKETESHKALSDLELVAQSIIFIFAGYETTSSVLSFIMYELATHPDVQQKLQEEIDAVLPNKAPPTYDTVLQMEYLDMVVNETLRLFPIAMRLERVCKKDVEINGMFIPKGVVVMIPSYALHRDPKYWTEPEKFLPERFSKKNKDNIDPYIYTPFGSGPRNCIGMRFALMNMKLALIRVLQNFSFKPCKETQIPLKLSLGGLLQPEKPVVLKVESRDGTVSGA
Sequence of Cytochrome P450 2C19 (Homo sapiens) (P33261 whole entry, looked up): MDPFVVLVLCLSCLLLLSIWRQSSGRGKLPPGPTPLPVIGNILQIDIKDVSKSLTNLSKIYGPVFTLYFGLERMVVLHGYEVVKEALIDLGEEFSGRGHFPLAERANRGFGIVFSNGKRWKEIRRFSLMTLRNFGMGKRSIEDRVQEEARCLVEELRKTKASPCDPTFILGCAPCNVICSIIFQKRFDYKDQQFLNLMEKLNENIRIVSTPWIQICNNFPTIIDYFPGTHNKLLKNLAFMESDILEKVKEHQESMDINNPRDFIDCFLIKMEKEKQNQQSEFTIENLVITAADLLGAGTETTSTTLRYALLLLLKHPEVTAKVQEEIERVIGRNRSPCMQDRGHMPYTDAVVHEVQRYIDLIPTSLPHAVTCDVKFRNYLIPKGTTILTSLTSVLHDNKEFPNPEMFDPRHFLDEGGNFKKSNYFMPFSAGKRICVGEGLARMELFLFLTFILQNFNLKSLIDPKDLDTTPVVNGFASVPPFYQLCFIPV

## Clc1ccc(Cl)c(Cl)c1
[1]
  outcome: inactive
[2]
  outcome: inactive
[3]
  outcome: inactive
CYP2C8 (gene 1558)
  outcome: inactive
CYP2C9 (gene 1559)
  outcome: inactive
CYP2E1 (gene 1571)
  AC50: 50 µM (active)
CYP4A11 (gene 1579)
  outcome: inactive
[4]
  outcome: inactive
[5]
  AC50: 9.92 µM (active)

## Nc1cc(Cl)cc(C(=O)O)c1Cl
[1]
  outcome: inactive
[2]
  outcome: inactive
[3]
  outcome: inactive
CYP2C8 (gene 1558)
  outcome: inactive
CYP2C9 (gene 1559)
  outcome: inactive
CYP2E1 (gene 1571)
  outcome: inactive
CYP4A11 (gene 1579)
  AC50: 50 µM (active)
[4]
  outcome: inactive
[5]
  outcome: inactive

## Cc1ccc(N)cc1
[1]
  outcome: inactive
[2]
  AC50: 16.5 µM (active)
[3]
  outcome: inactive
CYP2C8 (gene 1558)
  outcome: inactive
CYP2C9 (gene 1559)
  outcome: inactive
CYP2E1 (gene 1571)
  outcome: inactive
CYP4A11 (gene 1579)
  outcome: inactive
[4]
  outcome: inactive
[5]
  outcome: inactive

## Oc1ccc2ccc3cccc4ccc1c2c34
[1]
  outcome: inactive
[2]
  outcome: inactive
[3]
  outcome: inactive
CYP2C8 (gene 1558)
  outcome: inactive
CYP2C9 (gene 1559)
  outcome: inactive
CYP2E1 (gene 1571)
  AC50: 50 µM (active)
CYP4A11 (gene 1579)
  outcome: inactive
[4]
  outcome: inactive
[5]
  outcome: inactive

## ClCCOCCCl
[1]
  outcome: inactive
[2]
  outcome: inactive
[3]
  outcome: inactive
CYP2C8 (gene 1558)
  outcome: inactive
CYP2C9 (gene 1559)
  outcome: inactive
CYP2E1 (gene 1571)
  outcome: inactive
CYP4A11 (gene 1579)
  outcome: inactive
[4]
  outcome: inactive
[5]
  outcome: inactive

## COP(=S)(OC)SCN1C(=O)c2ccccc2C1=O
[1]
  outcome: inactive
[2]
  AC50: 50 µM (active)
[3]
  outcome: inactive
CYP2C8 (gene 1558)
  outcome: inactive
CYP2C9 (gene 1559)
  outcome: inactive
CYP2E1 (gene 1571)
  outcome: inactive
CYP4A11 (gene 1579)
  outcome: inactive
[4]
  outcome: inactive
[5]
  outcome: inactive

## CCCCCOC(=O)c1ccccc1C(=O)OCCCCC
[1]
  outcome: inactive
[2]
  outcome: inactive
[3]
  outcome: inactive
CYP2C8 (gene 1558)
  outcome: inactive
CYP2C9 (gene 1559)
  outcome: inactive
CYP2E1 (gene 1571)
  outcome: inactive
CYP4A11 (gene 1579)
  AC50: 50 µM (active)
[4]
  outcome: inactive
[5]
  outcome: inactive
[6]
  outcome: inactive

## OCCCBr
[1]
  outcome: inactive
[2]
  AC50: 40.8 µM (active)
[3]
  outcome: inactive
CYP2C8 (gene 1558)
  outcome: inactive
CYP2C9 (gene 1559)
  outcome: inactive
CYP2E1 (gene 1571)
  outcome: inactive
CYP4A11 (gene 1579)
  outcome: inactive
[4]
  outcome: inactive
[5]
  outcome: inactive

## Cc1ccc(N)c(N)c1
[1]
  outcome: inactive
[2]
  AC50: 50 µM (active)
[3]
  outcome: inactive
CYP2C8 (gene 1558)
  outcome: inactive
CYP2C9 (gene 1559)
  outcome: inactive
CYP2E1 (gene 1571)
  AC50: 50 µM (active)
CYP4A11 (gene 1579)
  outcome: inactive
[4]
  outcome: inactive
[5]
  outcome: inactive
[6]
  outcome: inactive

## c1ccc2c(c1)oc1ccccc12
[1]
  outcome: inactive
[2]
  AC50: 0.0679 µM (active)
[3]
  outcome: inactive
CYP2C8 (gene 1558)
  outcome: inactive
CYP2C9 (gene 1559)
  outcome: inactive
CYP2E1 (gene 1571)
  outcome: inactive
CYP4A11 (gene 1579)
  outcome: inactive
[4]
  outcome: inactive
[5]
  outcome: inactive
[6]
  outcome: inactive

## c1ccc(NNc2ccccc2)cc1
[1]
  outcome: inactive
[2]
  AC50: 5.26 µM (active)
[3]
  outcome: inactive
CYP2C8 (gene 1558)
  outcome: inactive
CYP2C9 (gene 1559)
  outcome: inactive
CYP2E1 (gene 1571)
  outcome: inactive
CYP4A11 (gene 1579)
  outcome: inactive
[4]
  outcome: inactive
[5]
  outcome: inactive
[6]
  outcome: inactive

## N#CC(Br)(Br)C(N)=O
[1]
  outcome: inactive
[2]
  outcome: inactive
[3]
  outcome: inactive
CYP2C8 (gene 1558)
  outcome: inactive
CYP2C9 (gene 1559)
  outcome: inactive
CYP2E1 (gene 1571)
  outcome: inactive
CYP4A11 (gene 1579)
  outcome: inactive
[4]
  outcome: inactive
[5]
  outcome: inactive
[6]
  outcome: inactive

## Nc1ccc(Cl)cc1N
[1]
  outcome: inactive
[2]
  AC50: 21.6 µM (active)
[3]
  AC50: 28.6 µM (active)
CYP2C8 (gene 1558)
  AC50: 25.1 µM (active)
CYP2C9 (gene 1559)
  AC50: 24.6 µM (active)
CYP2E1 (gene 1571)
  AC50: 19.5 µM (active)
CYP4A11 (gene 1579)
  AC50: 23.2 µM (active)
[4]
  AC50: 19.7 µM (active)
[5]
  AC50: 50 µM (active)

## Clc1ccccc1Cl
[1]
  outcome: inactive
[2]
  outcome: inactive
[3]
  outcome: inactive
CYP2C8 (gene 1558)
  outcome: inactive
CYP2C9 (gene 1559)
  outcome: inactive
CYP2E1 (gene 1571)
  outcome: inactive
CYP4A11 (gene 1579)
  outcome: inactive
[4]
  outcome: inactive
[5]
  outcome: inactive
[6]
  outcome: inactive

## CNC(=O)Oc1cccc2c1OC(C)(C)C2
[1]
  outcome: inactive
[2]
  AC50: 3.94 µM (active)
[3]
  AC50: 17.4 µM (active)
CYP2C8 (gene 1558)
  outcome: inactive
CYP2C9 (gene 1559)
  outcome: inactive
CYP2E1 (gene 1571)
  AC50: 23.7 µM (active)
CYP4A11 (gene 1579)
  outcome: inactive
[4]
  AC50: 6.81 µM (active)
[5]
  outcome: inactive
[6]
  outcome: inactive

## Clc1ccc(C(c2ccc(Cl)cc2)C(Cl)Cl)cc1
[1]
  outcome: inactive
[2]
  AC50: 2.87 µM (active)
[3]
  AC50: 7.66 µM (active)
CYP2C8 (gene 1558)
  AC50: 12.7 µM (active)
CYP2C9 (gene 1559)
  outcome: inactive
CYP2E1 (gene 1571)
  AC50: 52.5 µM (active)
CYP4A11 (gene 1579)
  AC50: 50 µM (active)
[4]
  AC50: 10 µM (active)
[5]
  outcome: inactive
[6]
  outcome: inactive

## Nc1ccc([N+](=O)[O-])cc1
[1]
  outcome: inactive
[2]
  outcome: inactive
[3]
  outcome: inactive
CYP2C8 (gene 1558)
  outcome: inactive
CYP2C9 (gene 1559)
  outcome: inactive
CYP2E1 (gene 1571)
  outcome: inactive
CYP4A11 (gene 1579)
  outcome: inactive
[4]
  outcome: inactive
[5]
  outcome: inactive
[6]
  outcome: inactive

## CCNS(=O)(=O)C(F)(F)C(F)(F)C(F)(F)C(F)(F)C(F)(F)C(F)(F)C(F)(F)C(F)(F)F
[1]
  outcome: inactive
[2]
  outcome: inactive
[3]
  outcome: inactive
CYP2C8 (gene 1558)
  outcome: inactive
CYP2C9 (gene 1559)
  outcome: inactive
CYP2E1 (gene 1571)
  AC50: 48.2 µM (active)
CYP4A11 (gene 1579)
  AC50: 12 µM (active)
[4]
  outcome: inactive
[5]
  outcome: inactive
[6]
  outcome: inactive

## CCOc1cccc(C2(N3CCN(c4ccccc4)CC3)CCC(C)CC2)c1 (stereo unspecified)
[1]
  outcome: inactive
[2]
  AC50: 30.8 µM (active)
[3]
  outcome: inactive
CYP2C8 (gene 1558)
  outcome: inactive
CYP2C9 (gene 1559)
  outcome: inactive
CYP2E1 (gene 1571)
  outcome: inactive
CYP4A11 (gene 1579)
  outcome: inactive
[4]
  outcome: inactive
[5]
  outcome: inactive
[6]
  outcome: inactive

## CCOC(=O)[C@]1(c2ccccc2)Oc2ccccc2[C@@H]1N
[1]
  outcome: inactive
[2]
  AC50: 81.9 µM (active)
[3]
  AC50: 78.2 µM (active)
CYP2C8 (gene 1558)
  outcome: inactive
CYP2C9 (gene 1559)
  AC50: 74.3 µM (active)
CYP2E1 (gene 1571)
  AC50: 75.2 µM (active)
CYP4A11 (gene 1579)
  AC50: 79.7 µM (active)
[4]
  AC50: 80 µM (active)
[5]
  AC50: 76.8 µM (active)

## CCCCOC(=O)c1ccccc1C(=O)OCc1ccccc1
[1]
  outcome: inactive
[2]
  outcome: inactive
[3]
  outcome: inactive
CYP2C8 (gene 1558)
  outcome: inactive
CYP2C9 (gene 1559)
  outcome: inactive
CYP2E1 (gene 1571)
  outcome: inactive
CYP4A11 (gene 1579)
  outcome: inactive
[4]
  outcome: inactive
[5]
  outcome: inactive
[6]
  outcome: inactive
